# Measured values: PubChem BioAssay (NCI)
# This is part of a sample that, as a whole, favours compounds with a hit. Of some 83,000 tested, about 20% had one in any assay.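 Each cell line was grown in a 96-well plate and treated with one concentration of compound for 48 hours. Values below 10 were considered active.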 Unmarked numbers belong to inactive results. Calls of active or inactive are those of the source.
# System: HCT-15 colon
# Assay: NCI-60 one-dose screen, 48 h (100 = growth as untreated, 0 = no growth, -100 = all killed)
# Settings: 10 µM unless noted
# Protocol: Growth inhibition of the HCT-15 human tumor cell line is measured as a screen for anti-cancer activity. Cells are grown in 96 well plates and exposed to the test compound for 48 hours. Compounds are tested at a single concentration, which is 10^-5 M for most compounds. The reported endpoint is percent growth (GI% or GIPRCNT), where numbers from 0 - 100% represent growth inhibition, and numbers from -100% - 0 represent cell death. For example, a value of 40 represents 60% growth inhibition. A value of 0 means no net growth occurred over the course of the experiment. A value of -40 indicates 40% of cells at the beginning of the experiment died by the end of the experiment. A value of -100 means all cells are dead at the end of the experiment.
# NCI-60 Human Tumor Cell Lines Screen was performed using the standard one-dose NCI protocol, which is described in more detail at https://dtp.cancer.gov/discovery_development/nci-60/default.htm.
# Compounds with GIPRCNT values below 10 were considered active. Activity score was based on GIPRCNT using the following formula: […]
# Score is 0 for GIPRCNT values of 100 or above, 50 for GIPRCNT values of 0, and 100 for GIPRCNT values of -100.
row,Structure (SMILES),growth
1,O=C(N/N=C/C[C@@H]1[C@@H](/C=C/[C@@H](O)COc2cccc(Cl)c2)[C@H](O)C[C@@H]1O)c1ccncc1,99.3%
2,N#C/C(=C/c1ccc(O)c([N+](=O)[O-])c1)c1nc(-c2ccc([N+](=O)[O-])cc2)cs1,24.7%
3,CC1=C(CCCOC(=O)NCCCl)C2=C(C)C3(CC3)[C@@](C)(O)C(=O)C2=C1,24.9%
4,C=C1C(=O)O[C@H]2[C@H]1CC/C(COC(=O)Nc1nc3ccccc3[nH]1)=C\CC[C@@]1(C)O[C@@H]21,25.3%
5,CC(=O)Nc1ccc2c(c1)Cc1cc(F)ccc1-2,105%
6,C/C(=N/Nc1nc2ccccc2n1C)c1ccccn1,25.3%
7,COc1ccc(C2N(c3cc(OC)c(OC)c(OC)c3)C(=O)C2(F)F)cc1F (stereo not given),19.4%
8,CN(C)CCCn1c2c(c3cc(-c4ccco4)ccc3c1=O)C(=O)c1ccccc1-2,54.4%
9,COc1cc(C)ccc1Oc1nc(Nc2ccc(N3CCOCC3)cc2)ncc1N=Cc1cc(C(F)(F)F)cc(C(F)(F)F)c1,92%
10,C/C(=N\NC(=O)c1ccncc1)c1ccc(N)cc1,103%
11,c1cc(CNC23CC4CC(CC(C4)C2)C3)cc(C[N+](Cc2cccc(CNC34CC5CC(CC(C5)C3)C4)c2)(Cc2cccc(CNC34CC5CC(CC(C5)C3)C4)c2)Cc2cccc(CNC34CC5CC(CC(C5)C3)C4)c2)c1 (stereo not given),3.19% [42 µM] (active)
12,Cc1ccc(SC2c3ccc(C)cc3Oc3nc(N)c(C#N)c(N)c32)cc1 (stereo not given),30.7%
13,NC(=O)c1ccc2nc3c(n2c1)C(=O)C(=O)c1ccccc1-3,-63.4% (active)
14,COCCOCCOCc1n(Cc2ccc3ccccc3n2)c2ccccc2[n+]1Cc1ccc2ccccc2n1,109%
15,CC1(C)[C@@H](O)CC[C@]2(C)[C@H]3CC[C@@H]4[C@H]5[C@H](c6cn(-c7ccccc7)nn6)CC[C@]5(CO)CC[C@@]4(C)[C@]3(C)CC[C@@H]12,88.8%
16,O=[N+]([O-])c1ccc(N=Nc2c(O)c(N=Nc3cc([N+](=O)[O-])cc([N+](=O)[O-])c3O)cc(N=Nc3cc(S(=O)(=O)O)cc4cc(S(=O)(=O)O)cc(O)c34)c2O)cc1,101%
17,O=C(O)c1cc(N=Nc2ccc(-c3ccc(N=Nc4c(S(=O)(=O)O)cc5ccc(Nc6ccccc6)cc5c4O)cc3)cc2)ccc1O,100%
18,COc1cc(-c2csc(NC(=O)Nc3cc(Cl)cc(Cl)c3)n2)cc(OC)c1OC,14.5%
19,CC(=O)[C@@H]1CC[C@]2(C(=O)O)CC[C@]3(C)[C@H](CC[C@@H]4[C@@]5(C)Cc6c([nH]c7ccccc67)C(C)(C)[C@@H]5CC[C@]43C)[C@@H]12,44.3%
20,COc1cc([C@H](C)c2ccc3ccccc3c2)cc(OC)c1OC,21.7%

row,Structure (SMILES),growth
1,C=C1C(=O)O[C@H]2[C@H]1CC/C(COC(=O)NCC(=O)Nc1ccc(OC)c(C(N)=O)c1O)=C\CC[C@@]1(C)O[C@@H]21,91.2%
2,NC(=O)C(O)(c1ccccc1)c1ccccc1,101%
3,CC(=O)Oc1c2c(nc3c1c1ccccc1n3Cc1ccccc1)-c1ccccc1C2,84.9%
4,COC1=CC=CC2(OC)C3(O)CCCc4cccc(c43)N3C(=O)COC132 (stereo not given),103%
5,COc1cc(NC(=O)Nc2cnc(Nc3ccc(N4CCOCC4)cc3)nc2Oc2ccc(C(F)(F)F)cc2)cc(OC)c1,103%
6,O=C1NC(SCc2ccc(F)cc2)=N/C1=C/c1cccc(OCc2ccc(Cl)cc2)c1,72.1%
7,CC(C)(C)c1ccc2oc(=O)n(SC(Cl)(Cl)Cl)c2c1,99.1%
8,C=C(C)[C@@H]1CC[C@]2(C(=O)N=C=S)CC[C@]3(C)[C@H](CC[C@@H]4[C@@]5(C)CCC(=O)C(C)(C)[C@@H]5CC[C@]43C)[C@@H]12,20.3%
9,CC[C@]12C=CCN3CC[C@@]4(c5cc(NC(=O)CCC(=O)O[C@H]6CC[C@H]7[C@@H]8CC[C@H]9CC(=O)CC[C@]9(C)[C@H]8CC[C@]67C)c(OC)cc5N(C)[C@H]4[C@@](O)(C(=O)OC)[C@@H]1OC(C)=O)[C@@H]32,58.2%
10,COc1cc(/C=C/C(=O)/C=C/c2cc3ccc(Cl)cc3n(Cc3ccccc3)c2=O)ccc1O,-46.1% (active)
11,O=C1c2ccccc2C(=O)c2c1oc1c2c(=O)[nH]c2ccccc21,44.7%
12,Cc1c(Cl)cccc1NC(=O)c1sc2nc3c(cc2c1N)CCCCC3,30.1%
13,COc1ccc(-c2cc(-c3nnc(SCC(=O)Nc4ccc(/C(C)=N\O)cc4)n3-c3ccccc3)c3cc(OC)ccc3n2)cc1,70%
14,CC(C)(C)c1nn(-c2ccccc2)c2c1COCN2Cc1ccc(Cl)cc1,96%
15,COc1ccc(Nc2cc(NC(=O)CNc3cc(OC)c(Cl)c(OC)c3Cl)ncn2)cc1,73.5%
16,COC(=O)/C=C1\SC(=Nc2ccc(F)cc2)N(CCc2c[nH]c3ccccc23)C1=O,98.3%
17,COc1ccc2nc(-c3ccc(OC)c(OC)c3)cc(-c3nnc(SCC(=O)Nc4ccc(C(C)=O)cc4)o3)c2c1,100%
18,CC1(c2ccccc2Cl)NC(=O)NC1=O (stereo not given),99.2%
19,CCCn1cc(/C=N\N=C2\C(=O)Nc3ccc(C)cc32)c2ccccc21,23%
20,CN(C)C(CNc1oc(-c2cccc3ccccc23)nc1C#N)c1ccco1 (stereo not given),79.8%
